Inconclusive results are not listed. Active and inactive are the calls of the source. The calls were made as follows, unless noted: active = hit-call score of the fitted dose curve at least 0.9, where 1 is the maximum; inactive = score below 0.9.
How the values were obtained:
[1] = read-out: E-selectin (Homo sapiens) (UniProt P16581); assay: BSK_3C_Eselectin: BioMAP Diversity Plus: 3C Assay for Eselectin Biomarker Activity (AID 2283015); conditions: primary human endothelial cells (HUVEC); actives raise or lower the signal;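 as to outcome: cell surface E-selectin protein quantified by ELISA 24 h after dosing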
Method in brief: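 Primary human umbilical vein endothelial cells (3C system) were dosed with chemical and cell-surface E-selectin measured by ELISA 24 h later. Bidirectional curve fitting used DMSO as negative control and baseline.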

[2] = read-out: Interleukin-1 alpha (IL1a), IL1A (gene 3552); assay: BSK_BE3C_IL1a: BioMAP Diversity Plus: BE3C Assay for Interleukin-1 alpha (IL1a) Biomarker Activity (AID 2283016); conditions: primary human bronchial epithelial cells; actives raise or lower the signal
Method in brief: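 Human primary bronchial epithelial cells (BE3C system) were dosed with compound and IL-1a measured by ELISA 24 h later. Activity was fitted bidirectionally against DMSO baseline; cytotoxicity was tracked in parallel cultures by SRB total-protein staining.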

[3] = read-out: Monocyte Chemoattractant Protein-1 (MCP1), CCL2 (gene 6347); assay: BSK_4H_MCP1: BioMAP Diversity Plus: 4H Assay for Monocyte Chemoattractant Protein-1 (MCP1) Biomarker Activity (AID 2283018); conditions: primary human endothelial cells (HUVEC); actives raise or lower the signal
Method in brief: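 Human umbilical vein endothelial cells (4H system) dosed with chemical; MCP-1 measured by ELISA 24 h after dosing. Bidirectional curve fitting against DMSO negative control as baseline; parallel SRB total-protein staining tracks overt cytotoxicity.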

[4] = read-out: Human Leukocyte Antigen - DR isotype (HLADR), HLA-DRA (gene 3122); assay: BSK_3C_HLADR: BioMAP Diversity Plus: 3C Assay for Human Leukocyte Antigen - DR isotype (HLADR) Biomarker Activity (AID 2283019); conditions: primary human endothelial cells (HUVEC); actives raise or lower the signal;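 as to outcome: ELISA of cell-surface HLA-DR on HUVEC 24 h after dosing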
Method in brief: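 Primary human umbilical vein endothelial cells (3C system) were dosed with compound and cell-surface HLA-DR was quantified by ELISA at 24 h. Activity was fitted bidirectionally against DMSO as negative control and baseline.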

[5] = read-out: Interleukin-8 (IL8), CXCL8 (gene 3576); assay: BSK_3C_IL8: BioMAP Diversity Plus: 3C Assay for Interleukin-8 (IL8) Biomarker Activity (AID 2283020); conditions: primary human endothelial cells (HUVEC); actives raise or lower the signal
Method in brief: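 Primary human umbilical vein endothelial cells (3C system) were exposed to test chemical for 24 h, then IL-8 was quantified by ELISA. Responses were fitted bidirectionally against DMSO vehicle as baseline.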

[6] = read-out: Monokine induced gamma interferon (MIG), CXCL9 (gene 4283); assay: BSK_3C_MIG: BioMAP Diversity Plus: 3C Assay for Monokine induced gamma interferon (MIG) Biomarker Activity (AID 2283021); conditions: primary human endothelial cells (HUVEC); actives raise or lower the signal;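 as to AC50: MIG protein level measured by immunoassay in the treated endothelial cultures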
Method in brief: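 Primary human umbilical vein endothelial cells in the 3C system were exposed to chemical for 24 h, after which MIG was quantified by ELISA. Activity was fitted bidirectionally against DMSO as negative control and baseline.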

[7] = target: human Vitamin D Receptor (VDR), VDR (gene 7421) (UniProt P11473); assay: ATG_VDR_TRANS: Attagene TRANS-FACTORIAL HepG2 Assay for human Vitamin D Receptor (VDR) (AID 2283022; active = hit-call score of the fitted dose curve at least 0.9, where 1 is the maximum)
Method in brief: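 HepG2 cells were transiently transfected with multiple GAL4-UAS reporter units, so signal reflects exogenous chimeric receptor-Gal4 activity. After 24 h compound exposure, reporter mRNA was measured by RT-PCR, fluorescent labelling and capillary electrophoresis, fitted for gain of signal versus DMSO.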

[8] = BSK_3C_SRB: Viability Assessment in the BioMAP Diversity Plus: 3C Assay (AID 2283023); conditions: primary human endothelial cells (HUVEC);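 also: fitted both ways against DMSO so a hit may be signal rise or drop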
Method in brief: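 Primary human umbilical vein endothelial cells in the 3C system were read 24 h after compound dosing. Total protein was stained with 0.1% sulforhodamine B after 10% TCA fixation and read at 560 nm, with bidirectional fitting against DMSO as baseline.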

[9] = read-out: Matrix Metallopeptidase 1 (MMP1), MMP1 (gene 4312); assay: BSK_BE3C_MMP1: BioMAP Diversity Plus: BE3C Assay for Matrix Metallopeptidase 1 (MMP1) Biomarker Activity (AID 2283024); conditions: primary human bronchial epithelial cells; actives raise or lower the signal
Method in brief: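 Primary human bronchial epithelial cells were dosed with test chemicals, and MMP1 levels were measured by ELISA 24 h later. Data were fitted bidirectionally against DMSO as the negative control and activity baseline.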

[10] = read-out: Monocyte Chemoattractant Protein-1 (MCP1), CCL2 (gene 6347); assay: BSK_3C_MCP1: BioMAP Diversity Plus: 3C Assay for Monocyte Chemoattractant Protein-1 (MCP1) Biomarker Activity (AID 2283017); conditions: primary human endothelial cells (HUVEC); actives raise or lower the signal
Method in brief: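 Primary human umbilical vein endothelial cells (3C system) were exposed to test chemical for 24 h, after which MCP-1 was quantified by ELISA. Activity was fitted bidirectionally against DMSO as negative control and baseline.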

human Vitamin D Receptor (VDR), VDR (gene 7421), sequence (P11473 whole entry, looked up, the tested form may be a part): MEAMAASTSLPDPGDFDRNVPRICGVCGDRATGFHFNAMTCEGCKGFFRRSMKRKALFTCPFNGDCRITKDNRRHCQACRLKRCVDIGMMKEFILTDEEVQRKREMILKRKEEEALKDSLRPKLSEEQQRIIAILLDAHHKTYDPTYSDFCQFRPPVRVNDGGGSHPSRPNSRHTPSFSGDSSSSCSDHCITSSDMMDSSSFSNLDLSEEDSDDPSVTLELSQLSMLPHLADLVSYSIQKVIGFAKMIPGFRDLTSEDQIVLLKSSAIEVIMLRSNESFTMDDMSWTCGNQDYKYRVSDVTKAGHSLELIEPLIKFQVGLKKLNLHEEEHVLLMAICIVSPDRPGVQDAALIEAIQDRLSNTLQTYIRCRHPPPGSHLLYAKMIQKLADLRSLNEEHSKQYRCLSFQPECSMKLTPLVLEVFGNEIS
E-selectin (Homo sapiens), sequence (P16581 whole entry, looked up): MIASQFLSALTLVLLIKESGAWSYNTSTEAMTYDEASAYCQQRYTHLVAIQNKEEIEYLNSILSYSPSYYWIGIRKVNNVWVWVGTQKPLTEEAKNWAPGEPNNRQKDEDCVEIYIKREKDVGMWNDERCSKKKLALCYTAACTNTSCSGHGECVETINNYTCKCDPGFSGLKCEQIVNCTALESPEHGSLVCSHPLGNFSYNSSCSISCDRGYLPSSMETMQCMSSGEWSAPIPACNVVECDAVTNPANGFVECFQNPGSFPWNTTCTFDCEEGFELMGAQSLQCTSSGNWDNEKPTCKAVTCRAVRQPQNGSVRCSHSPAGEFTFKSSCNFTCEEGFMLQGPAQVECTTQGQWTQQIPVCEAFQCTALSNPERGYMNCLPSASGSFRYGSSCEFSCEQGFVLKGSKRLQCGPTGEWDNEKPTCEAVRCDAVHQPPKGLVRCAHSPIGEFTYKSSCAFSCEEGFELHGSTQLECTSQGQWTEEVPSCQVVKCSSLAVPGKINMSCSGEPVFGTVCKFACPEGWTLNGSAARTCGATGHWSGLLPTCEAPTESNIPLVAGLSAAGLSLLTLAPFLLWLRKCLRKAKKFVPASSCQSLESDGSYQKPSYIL

OC(Cc1ccccc1Cl)(Cn1cncn1)C1(Cl)CC1 (stereo unspecified)
outcome [1]: inactive
outcome [2]: inactive
outcome [3]: inactive
outcome [4]: inactive
outcome [5]: inactive
outcome [6]: inactive
outcome [7]: inactive
outcome [8]: inactive
outcome [9]: inactive

[Cl][Sn]([c]1ccccc1)([c]1ccccc1)[c]1ccccc1
AC50 [1]: 0.154 µM (active)
AC50 [2]: 0.126 µM (active)
AC50 [10]: 0.292 µM (active)
AC50 [3]: 0.066 µM (active)
AC50 [4]: 0.0817 µM (active)
AC50 [5]: 0.298 µM (active)
AC50 [6]: 0.436 µM (active)
outcome [7]: inactive
AC50 [8]: 0.188 µM (active)
AC50 [9]: 0.36 µM (active)

CC(C)N(C(=O)CCl)c1ccccc1
AC50 [1]: 20 µM (active)
AC50 [2]: 35.1 µM (active)
AC50 [3]: 20 µM (active)
AC50 [4]: 7.36 µM (active)
outcome [5]: inactive
AC50 [6]: 33.3 µM (active)
outcome [7]: inactive
AC50 [8]: 20 µM (active)
outcome [9]: inactive

CN(C)C(=S)S
outcome [1]: inactive
AC50 [2]: 29.6 µM (active)
outcome [3]: inactive
outcome [4]: inactive
outcome [5]: inactive
outcome [6]: inactive
outcome [7]: inactive
outcome [8]: inactive
AC50 [9]: 13.2 µM (active)

O=C(CCl)NCO
outcome [1]: inactive
outcome [2]: inactive
outcome [10]: inactive
outcome [3]: inactive
outcome [4]: inactive
outcome [5]: inactive
outcome [6]: inactive
outcome [8]: inactive
outcome [9]: inactive
